From PubChem BioAssay (Tox21) come the findings set out here.

SMILES strings stand for the structures. Activity calls are given as the source filed them. Calls follow the shape of the dose curve; as a rule, active = well fitted curve in the direction sought with a large enough effect in the repeat runs; inconclusive = weak or mixed curves; inactive = flat fitted curve, though single readings scatter.

A short description of this assay: qHTS assay to test for compound auto fluorescence at 590 nm (red) in HEK293 cells (AID 720679). The settings on record: red autofluorescence 540/590 nm; series mostly up to 46 µM. From the text: National Center for Advancing Translational Sciences [NCATS]
NIH Chemical Genomics Center [NCGC]
U.S. Environmental Protection Agency [EPA]
National Institutes of Environmental Health Sciences [NIEHS]
National Toxicology Program [NTP]
U.S. Food and Drug Administration [FDA]
Compound auto fluorescence often interferes with screening of the compound library against various biological targets and signaling pathways. Some of these compounds may have fluorophoric properties. Such properties may interfere with the assay outputs resulting in false positives and/or negatives. To decrease such complications and ensure the compound activities are relevant in terms of biological response, the Tox21 10K compound library was screened for auto fluorescence.
From the fluorophores used as reporter signals in our screening assays, the auto fluorescence equivalencies of compounds against three fluorophores have been evaluated: Triamterene, Fluorescein and Rose Bengal sodium for blue, green and red fluorescence, respectively. The fluorescence intensities were measured using Excitation/Emission wavelengths at 405/460nm, 485/535nm and 540/590nm for blue, green and red labels, respectively. This assay includes the red fluorescence data.
Tox21 Assay Protocol Summary:
2,000 HEK293 cells in 5 uL of culture medium containing 10% dialyzed FBS per well were dispensed into black wall/clear bottom 1536-well plates using a Multidrop Combi Dispenser (Thermo Scientific). The assay plates were incubated for 4-5 hr at 37C to allow cell attachment to the well bottom, followed by the transfer of 23 nL compound or DMSO vehicle by a pintool work station (Kalypsys, San Diego, CA). After the assay plates were incubated overnight at 37C and 5% CO2, fluorescence intensities in the assay plates were measured by an Envision (PerkinElmer, Shelton, CT) plate reader using three labels for measuring blue, green and red fluorescence at […] 460, 535 and 590nm respectively.
In general terms: In qHTS, concentration-response curves come from the screen itself.
For `C[C@@H](CO)NC(=O)[C@@H]1C=C2c3cccc4[nH]cc(c34)C[C@H]2N(C)C1`, the call was inactive. With `O=C(O)/C=C/C(=O)O` the entry was “inactive”; with `O=C1C[C@@H]2OCC=C3CN4CC[C@]56c7ccccc7N1[C@H]5[C@H]2[C@H]3C[C@H]46` (tested in a mixture with another compound), “inactive”; with `COC1=CC=C2[C@H]3Cc4ccc(OC)c5c4[C@@]2(CCN3C)[C@H]1O5`, “inactive”. With `Oc1c(Cl)cc(Cl)cc1Cl` the entry was “inactive”. With `Oc1cc[c]([Hg][Cl])cc1` the entry was “inactive”. Regarding `CCC(C)(S(=O)(=O)CC)S(=O)(=O)CC`, the outcome was inactive. As for `C=CCN1CC[C@]23c4c5ccc(O)c4O[C@H]2[C@@H](O)C=C[C@H]3[C@H]1C5`, the result was inactive. With `C/C=C(\CC)C(=O)NC(N)=O`, the result was inactive.

In the case of `C[C@]12CC[C@H](OS(=O)(=O)O)CC1=CC[C@@H]1[C@@H]2CC[C@]2(C)C(=O)CC[C@@H]12`, the molecule was classed as inactive. Consider `O=C(OCCN1CCCCC1)C(O)(c1ccccc1)c1ccccc1`, for which the molecule was classed as inactive. With `CCCCCc1cc(O)c2c(c1)OC(C)(C)[C@@H]1CCC(C)=C[C@@H]21` the entry was “inactive”. With `O=c1c2ccccc2[se]n1-c1ccccc1` the entry was “inactive”; with `CC(Cc1ccccc1)NC=O` (stereo not given), “inactive”. With `COC(COC(N)=O)C1=C(N2CC2)C(=O)C(C)=C(N2CC2)C1=O` (stereo not given) the entry was “inactive”. Regarding `c1ccc(C2(c3ccccc3)CC2C2=NCCN2)cc1` (stereo not given), the molecule was called inactive.

As to `C[C@@H]1[C@H](O)[C@@H](C)/C=C/C=C/CC/C=C/C=C/C=C/C=C/[C@H](O[C@H]2O[C@@H](C)[C@H](O)[C@@H](N)[C@H]2O)CC2O[C@](O)(C[C@@H](O)[C@H](O)CC[C@@H](O)C[C@@H](O)C[C@@H](O)CC(=O)O[C@H]1C)C[C@H](O)[C@H]2C(=O)O`, the molecule was called inactive.

As for `CCC1(c2ccccc2)C(=O)NC(=O)N(C(=O)c2ccccc2)C1=O` (stereo not given), the result was inactive. With `Cc1nnc2n1-c1ccc(Cl)cc1C(c1ccccc1Cl)=NC2` the entry was “inactive”. With `Clc1ccccc1-c1ccccc1Cl` the entry was “inactive”.

Take `C[C@]12CC[C@H]3[C@@H](CCC4=C(O)C(=O)CC[C@@H]43)[C@@H]1CC[C@@H]2OC(=O)CCC1CCCC1`: the outcome was inactive.

Take `CC(C)C[C@H](CN)CC(=O)O`: the molecule was classed as inactive. With `C[C@@H]([C@H](O)c1ccccc1)N(C)C`, the molecule was classed as inactive. Take `O=C(Nc1ccccc1-c1ccc(Cl)cc1)c1cccnc1Cl`: the result was inactive.

With `c1ccc2c(c1)Sc1ccccc1N2C[C@@H]1CN2CCC1CC2`, the call was inactive. On to `CCC1(c2cnc[nH]2)Cc2ccccc2C1`, for which the molecule was classed as inactive. With `CO[C@H]1[C@@H](O)C[C@H](O[C@H]2[C@@H](O)C[C@H](O[C@H]3[C@@H](O)C[C@H](O[C@H]4CC[C@@]5(C)[C@H](CC[C@@H]6[C@@H]5C[C@@H](O)[C@]5(C)[C@@H](C7=CC(=O)OC7)CC[C@]65O)C4)O[C@@H]3C)O[C@@H]2C)O[C@@H]1C` the entry was “inactive”; with `Clc1ccc(C(Cn2ccnc2)OCc2csc3c(Cl)cccc23)c(Cl)c1` (stereo not given), “inactive”.

`ClC1=C(Cl)[C@]2(Cl)[C@@H]3[C@@H](Cl)[C@H]4O[C@H]4[C@@H]3C1(Cl)C2(Cl)Cl`: the call was inactive. With `CN[C@@H]1C[C@@H](c2ccc(Cl)c(Cl)c2)c2ccccc21` the entry was “inactive”; with `O=C1CCO1`, “inactive”; with `F/C(COc1ccc2c(c1)[nH]c1ccccc12)=C1/CN2CCC1CC2`, “inactive”. With `CCCCCCCCCC(=O)O[C@H]1CC[C@H]2[C@@H]3CCC4=CC(=O)CC[C@]4(C)[C@H]3CC[C@]12C` the entry was “inactive”; with `C[C@@H]1[C@@H]2Cc3ccc(O)cc3[C@@]1(C)CCN2CCc1ccccc1`, “inactive”. `O=C1CCCCC1CN1CCCCC1` (stereo not given): the result was inactive.

In the case of `c1csc(C2(N3CCCCC3)CCCCC2)c1`, the result was inactive. Regarding `C#CCN1CC(=O)N(COC(=O)C2C(C=C(C)C)C2(C)C)C1=O` (stereo not given), the result was inactive. With `C[C@@H](Cc1ccccc1)N(C)C` the entry was “inactive”.

`COC(=O)[C@H]1[C@@H](OC(=O)c2ccccc2)C[C@@H]2CC[C@H]1N2C`: the outcome was inactive. With `C[N+]1(C)[C@@H]2CC[C@H]1CC(OC(=O)c1c[nH]c3ccccc13)C2` (stereo not given in full) the entry was “inactive”.
